{"source": "the supplement of paper PMC3334620", "note": "The full ranking holds about 33,000 sequences; the median of “E-score (-0.5 to 0.5)” is about -0.056, and the highest 2% start at about 0.38. The full list was thinned out, with the highest values kept by preference.", "data": [{"target": "Stb4 (UniProt P50104)", "sequence (P50104 whole entry, the tested form may be a part)": "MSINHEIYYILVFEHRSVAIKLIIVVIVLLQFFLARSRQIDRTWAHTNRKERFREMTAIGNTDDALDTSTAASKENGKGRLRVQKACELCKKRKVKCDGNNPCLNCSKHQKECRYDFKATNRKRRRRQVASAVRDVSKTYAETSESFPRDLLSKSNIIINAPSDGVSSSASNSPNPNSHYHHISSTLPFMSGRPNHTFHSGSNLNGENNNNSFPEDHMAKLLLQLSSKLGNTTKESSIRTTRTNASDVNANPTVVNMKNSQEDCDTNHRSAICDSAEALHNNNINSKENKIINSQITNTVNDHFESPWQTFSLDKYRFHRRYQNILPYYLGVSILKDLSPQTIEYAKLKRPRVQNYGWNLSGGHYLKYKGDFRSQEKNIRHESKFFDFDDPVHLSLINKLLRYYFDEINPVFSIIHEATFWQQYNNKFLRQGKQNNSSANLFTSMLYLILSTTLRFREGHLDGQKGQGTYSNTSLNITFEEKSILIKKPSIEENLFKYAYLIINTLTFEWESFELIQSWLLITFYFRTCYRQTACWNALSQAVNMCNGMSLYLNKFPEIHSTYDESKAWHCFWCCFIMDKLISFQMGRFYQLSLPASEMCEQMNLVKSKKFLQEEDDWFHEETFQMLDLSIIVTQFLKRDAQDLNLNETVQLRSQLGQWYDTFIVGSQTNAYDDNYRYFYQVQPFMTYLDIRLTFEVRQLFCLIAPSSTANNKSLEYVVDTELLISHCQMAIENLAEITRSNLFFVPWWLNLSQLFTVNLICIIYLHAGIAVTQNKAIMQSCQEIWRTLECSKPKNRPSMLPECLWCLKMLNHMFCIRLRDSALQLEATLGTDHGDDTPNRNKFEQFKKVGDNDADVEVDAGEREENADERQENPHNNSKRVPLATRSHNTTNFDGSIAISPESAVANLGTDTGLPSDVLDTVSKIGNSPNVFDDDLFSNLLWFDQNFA", "assay": "PBM E-score (8-mer binding enrichment) (E-score (-0.5 to 0.5)); higher = stronger / more preferred TF binding", "settings": "protein concentration: 200 nM; construct: GST-DNA-binding domain", "procedure": "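Universal 'all 10-mer' protein binding microarrays (Agilent AMADID 015681) probed with GST-tagged S. cerevisiae TFs (full-length or DBD) made by in vitro transcription/translation (PURExpress), about 100-200 nM. Bound TF was detected with fluorescent anti-GST. Each ungapped 8-mer (which stands for itself and its reverse complement) is scored by the PBM enrichment score (E-score), a modified Wilcoxon-Mann-Whitney statistic from -0.5 to +0.5, computed with the Universal PBM Analysis Suite. Scale: above 0.35 generally sequence-specific binding.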", "values": [{"sequence": "ATTCTCGG", "PBM E-score": 0.425}, {"sequence": "ACCGGAGA", "PBM E-score": 0.187}, {"sequence": "CCGAAAAG", "PBM E-score": 0.384}, {"sequence": "AACTTGGG", "PBM E-score": 0.0814}, {"sequence": "CATGTTCC", "PBM E-score": 0.115}, {"sequence": "CCAAACAG", "PBM E-score": -0.345}, {"sequence": "GAGAAATC", "PBM E-score": 0.0628}, {"sequence": "TCCCGGGA", "PBM E-score": 0.409}, {"sequence": "ACGGCAGA", "PBM E-score": 0.156}, {"sequence": "TCGAGCCA", "PBM E-score": -0.204}, {"sequence": "CCGGGTAG", "PBM E-score": 0.355}, {"sequence": "ACATCCGC", "PBM E-score": 0.382}, {"sequence": "TCCAACCA", "PBM E-score": -0.117}, {"sequence": "AGCCGACC", "PBM E-score": 0.293}, {"sequence": "GGGCGGAA", "PBM E-score": 0.308}, {"sequence": "CGAGCTAC", "PBM E-score": 0.0965}, {"sequence": "ACACGGAA", "PBM E-score": 0.338}, {"sequence": "GATCGGCC", "PBM E-score": 0.218}, {"sequence": "GAGCCGAC", "PBM E-score": 0.296}, {"sequence": "GCCGCCGA", "PBM E-score": 0.331}, {"sequence": "AGCTCGGG", "PBM E-score": 0.443}, {"sequence": "ATGTGCCC", "PBM E-score": -0.048}, {"sequence": "ACTATCCT", "PBM E-score": -0.0638}, {"sequence": "TGTCGGAA", "PBM E-score": 0.416}, {"sequence": "ACGGGCCT", "PBM E-score": 0.0389}, {"sequence": "AGAGGTTC", "PBM E-score": 0.0565}, {"sequence": "ATGCCTTC", "PBM E-score": -0.0568}, {"sequence": "CCGTCGTA", "PBM E-score": -0.0259}, {"sequence": "GCCATGGC", "PBM E-score": -0.361}, {"sequence": "GGTGAGTA", "PBM E-score": -0.183}, {"sequence": "GTCGGAAA", "PBM E-score": 0.453}, {"sequence": "ATCCACGG", "PBM E-score": 0.109}, {"sequence": "AACTCGCG", "PBM E-score": -0.00482}, {"sequence": "CGTTCAGC", "PBM E-score": -0.00077}, {"sequence": "AACTCCGA", "PBM E-score": 0.412}, {"sequence": "CACCTCGC", "PBM E-score": 0.0165}, {"sequence": "ACGAGGGA", "PBM E-score": -0.0722}, {"sequence": "ACCGAGAG", "PBM E-score": 0.342}, {"sequence": "AAATCGGG", "PBM E-score": 0.317}, {"sequence": "GCGGTTAA", "PBM E-score": 0.17}, {"sequence": "GCAAGTGA", "PBM E-score": -0.0836}, {"sequence": "CCGAACCA", "PBM E-score": 0.356}, {"sequence": "CCCGGATC", "PBM E-score": 0.385}, {"sequence": "CATCTCGA", "PBM E-score": -0.252}, {"sequence": "GGATCACA", "PBM E-score": 0.228}, {"sequence": "AACTTGCC", "PBM E-score": 0.139}, {"sequence": "TCCGAAAA", "PBM E-score": 0.441}, {"sequence": "GTCGGCAC", "PBM E-score": 0.361}, {"sequence": "ATCCGGAT", "PBM E-score": 0.459}, {"sequence": "CATCAACC", "PBM E-score": 0.00345}, {"sequence": "ACCACATG", "PBM E-score": -0.182}, {"sequence": "AGTTCCCG", "PBM E-score": 0.396}, {"sequence": "ATCGGACA", "PBM E-score": 0.196}, {"sequence": "CCTATCCA", "PBM E-score": -0.196}, {"sequence": "TTCGGAAA", "PBM E-score": 0.474}, {"sequence": "ACCCAATG", "PBM E-score": -0.174}, {"sequence": "TACGGATA", "PBM E-score": 0.385}, {"sequence": "CGTCCCGA", "PBM E-score": 0.402}, {"sequence": "ACGGATAC", "PBM E-score": 0.407}, {"sequence": "CGGGATAG", "PBM E-score": 0.191}, {"sequence": "AATGTGAT", "PBM E-score": -0.15}, {"sequence": "TAGTCGCA", "PBM E-score": -0.0285}, {"sequence": "TCCCGAGA", "PBM E-score": 0.453}, {"sequence": "CGGGAAGA", "PBM E-score": 0.401}, {"sequence": "CCTCGGTA", "PBM E-score": 0.38}, {"sequence": "CAATTTAA", "PBM E-score": -0.105}, {"sequence": "CGTTCCGA", "PBM E-score": 0.451}, {"sequence": "ACTTCCGA", "PBM E-score": 0.479}, {"sequence": "GCTCCGGA", "PBM E-score": 0.346}, {"sequence": "AGAGCCTG", "PBM E-score": -0.237}, {"sequence": "ACGTTCCA", "PBM E-score": -0.0774}, {"sequence": "CACCGAGA", "PBM E-score": 0.222}, {"sequence": "TCGGTTAA", "PBM E-score": 0.44}, {"sequence": "GAGTCAAC", "PBM E-score": 0.0604}, {"sequence": "AAAAGAGC", "PBM E-score": -0.189}, {"sequence": "CCGAGTTA", "PBM E-score": 0.34}, {"sequence": "GCCGAAAC", "PBM E-score": 0.397}, {"sequence": "CCTATCCG", "PBM E-score": 0.391}, {"sequence": "CGGAAACC", "PBM E-score": 0.347}, {"sequence": "GCTAAGCA", "PBM E-score": -0.217}, {"sequence": "AACGTCGC", "PBM E-score": -0.129}, {"sequence": "CCGGTCCG", "PBM E-score": 0.389}, {"sequence": "AGCATCCT", "PBM E-score": 0.0794}, {"sequence": "CCCGGAGA", "PBM E-score": 0.318}, {"sequence": "TGGATACA", "PBM E-score": -0.147}, {"sequence": "CCTTTTCC", "PBM E-score": 0.0594}, {"sequence": "AAGCCAAG", "PBM E-score": -0.0879}, {"sequence": "ATGGGTGG", "PBM E-score": -0.0789}, {"sequence": "ATCCTCTG", "PBM E-score": -0.208}, {"sequence": "ACGGATGC", "PBM E-score": 0.298}, {"sequence": "ATGAAGGG", "PBM E-score": -0.114}, {"sequence": "CTGAAGTC", "PBM E-score": 0.0307}, {"sequence": "AACGAGGT", "PBM E-score": -0.293}, {"sequence": "ACTCCTCT", "PBM E-score": -0.061}, {"sequence": "GACAAGTA", "PBM E-score": -0.0988}, {"sequence": "TGGCCGAA", "PBM E-score": 0.251}, {"sequence": "TCGGGAAA", "PBM E-score": 0.443}, {"sequence": "AATCCGCA", "PBM E-score": 0.157}, {"sequence": "GCAGGCCC", "PBM E-score": -0.0954}, {"sequence": "ACCGGAAT", "PBM E-score": 0.294}]}]}
